In PubChem BioAssay AID463173 (ICCB-Longwood Screening Facility, Harvard Medical School, 2010):
In all, about 52,000 compounds went through this assay and about 4,300 (8.3%) were called active. Cut-off read from the data, not from the text of the source: active = survival mostly below about 52% (no sharp cut-off); inactive = mostly above about 56%. Many of the other results were omitted from the sample, so actives are more common in it than they were.

These compounds were tested on DeltatarO mutant (assay: growth inhibition of S. aureus wild type versus tarO mutant, primary screen, teichoic acid synthesis inhibitors, RN4220, OD600 (AID 463173)). Settings: OD600, 18 h, active compounds read low, screened at 18.75 µg/mL (by protocol).
For `COC(=O)c1ccc(Cn2c(SCC(=O)N(C)c3ccccc3)nc3ccccc32)cc1`, the survival was 60% (inactive).
`COc1ccc(-c2csc(=Nc3ccccc3)n2CCO)cc1F` was tested, and the survival was 58% (inactive).
With `CCOCCCNC(=O)C(c1ccccc1)N(Cc1ccc2c(c1)OCO2)C(=O)c1ccc(NC(C)=O)cc1` (centres undefined) the survival was 51% (inactive).
In the case of `Nc1c(S(=O)(=O)Cc2ccccc2)sc2nc3c(cc12)CCCC3`, the survival is reported as 49% (inactive).
With `CCOC(=O)C1CCN(C(=O)Cn2ncc3c4ccccc4n(Cc4ccccc4F)c3c2=O)CC1` the survival was 84% (inactive).
For `CCOc1ccc(C(=O)c2cn(Cc3ccccc3)c3c(F)cc(F)cc3c2=O)cc1`, the survival was 78% (inactive).
With `COc1cccc(C(=O)Nc2ccc(-c3cc(C(F)(F)F)nn3-c3ccccc3)cc2)c1` the survival was 46% (inactive).
`Cc1ccnc(NC(c2ccccc2F)c2ccc3cccnc3c2O)c1` (centres undefined) was tested, and the survival was -1% (active).
In the case of `COc1ccccc1C(=O)Nc1nnc(S(=O)(=O)N2CCN(c3ccc(F)cc3)CC2)s1`, the survival is reported as 50% (inactive).
With `CC(C)(C)C1CCc2c(sc(NC(=O)CCC(=O)O)c2C(=O)Nc2ccccc2C(F)(F)F)C1` (centres undefined) the survival was -6% (active).
With `COc1ccc(OC)c(CNC(=O)CCCn2c(=O)c3cccn3c3cccnc32)c1` the survival was 97% (inactive).
With `Cc1ccnc(NC(c2cc(C)ccc2O)c2ccc3cccnc3c2O)c1` (centres undefined) the survival was 4% (active).
In the case of `O=C(Cn1c(=O)n(-c2ccccc2Cl)c(=O)c2sc3ccccc3c21)N1CCCC1`, the survival is reported as 80% (inactive).
In the case of `O=C1CC(c2ccccc2)Sc2ccccc2N1Cc1ccccc1F` (centres undefined), the survival is reported as 96% (inactive).
With `O=C(O)c1cc(-c2ccccc2)on1` the survival was 100% (inactive).
For `CC(C)(C)OC(=O)N1CCC(c2c(C(=O)NCCN3CCc4ccccc4C3)cnn2-c2ccc(F)cc2)CC1`, the survival was 68% (inactive).
In the case of `CC(=O)c1ccc(N2CCN(C(=O)C3CCN(S(=O)(=O)c4cccc5nonc45)CC3)CC2)cc1`, the survival is reported as 79% (inactive).
For `Cc1c(NS(=O)(=O)c2cccc(C(=O)O)c2)c(=O)n(-c2ccccc2)n1C`, the survival was 67% (inactive).
With `COc1ccc2sc(C)[n+](CCO)c2c1` the survival was 81% (inactive).
With `Cc1ccc(C(c2sc3nc(-c4ccco4)nn3c2O)N2CCN(Cc3ccccc3)CC2)cc1` (centres undefined) the survival was 112% (inactive).
With `O=C1CN(C(=O)COc2ccc(Cl)cc2)C(c2ccc(F)cc2)c2cc(Cl)ccc2N1` (centres undefined) the survival was 45% (inactive).
With `Cc1cc(N2CCN(C)CC2)nc2ccc(NC(=O)c3ccccc3F)cc12` the survival was 122% (inactive).
For `O=C(Nc1nnc(S(=O)(=O)N2CCCCC2)s1)c1ccccc1Br`, the survival was 61% (inactive).
`CC(C)Oc1ccc(CNC(=O)c2sc3ncccc3c2-n2cccc2)cc1` was tested, and the survival was 46% (active).
With `Cc1nnc(NC(=O)CSc2nccn2Cc2ccc(Cl)cc2)s1` the survival was 112% (inactive).
In the case of `CN1CC2(C)CN(C(=O)c3ccccc3Cl)CC(C)(C1)C2`, the survival is reported as 88% (inactive).
With `CCc1ccccc1NC(=O)Cn1nnc2sc3c(c2c1=O)CCC(C(C)(C)C)C3` (centres undefined) the survival was 47% (active).
`Cc1cccc(OCC(=O)Nc2cccc(C(=O)OCc3cc(=O)n4c(C)csc4n3)c2)c1` was tested, and the survival was -5% (active).
In the case of `CCOC(=O)Cn1c(=O)oc2cc(S(=O)(=O)NCc3ccc(F)cc3)ccc21`, the survival is reported as 72% (inactive).
For `CCOC(=O)N1CCc2c(sc3c2c(=O)n(CCc2ccccc2)c(=O)n3Cc2c(F)cccc2Cl)C1`, the survival was 85% (inactive).
For `CCc1ccccc1NC(=O)CC(c1ccc(F)cc1)N1Cc2ccccc2C1=O` (centres undefined), the survival was 117% (inactive).
With `Cc1ccc(NC(=O)CSc2nc(-c3ccco3)cc(C(F)(F)F)n2)c(C)c1` the survival was 63% (active).
With `O=C1c2[nH]nc(-c3ccccc3O)c2C(c2ccccc2F)N1Cc1cccnc1` (centres undefined) the survival was 87% (inactive).
With `CCOc1ccc(CCNC(=O)c2ccc(CSCc3ccccc3C)o2)cc1OCC` the survival was 112% (inactive).
In the case of `CCCNC(=O)c1ccc2nc(CCc3ccccc3)oc2c1`, the survival is reported as 78% (inactive).
In the case of `CC(C)CN(c1ccccc1)S(=O)(=O)c1nnc(NC(=O)c2ccco2)s1`, the survival is reported as 31% (active).
With `Cc1cccc(OCCOCCn2c(-c3ccc(Cl)cc3)nc3ccccc3c2=O)c1C` the survival was 60% (inactive).
With `COc1ccc(C)cc1NC(=O)c1ccc2c(SCC(=O)O)c3c(nc2c1)CCCC3` the survival was 77% (inactive).
With `COc1ccc(CCNC(=O)CCn2c(=O)c3cccn3c3ccc(F)cc32)c(OC)c1OC` the survival was 39% (active).
In the case of `Cc1ccc(CCNC(=O)c2ccc(CSCc3ccccc3Cl)o2)cc1`, the survival is reported as 87% (inactive).
`Cc1ccccc1C(=O)N1CCC(c2nc3ccccc3s2)CC1` was tested, and the survival was 75% (inactive).
`Cc1ccc(Oc2c(C(F)(F)F)oc3cc(OCC(=O)NC4CCCCC4)ccc3c2=O)cc1` was tested, and the survival was 46% (active).
`CCc1cccc(C)c1NC(=O)COCc1cc(-c2ccc3c(c2)OCO3)on1` was tested, and the survival was 101% (inactive).
With `Cc1ccc(-c2nc3sccn3c2Nc2ccc(C)c(C)c2)cc1` the survival was 36% (active).
With `CC(=O)Nc1nonc1-c1nnc(SCc2ccccc2F)n1C` the survival was 46% (inactive).
`COc1ccc(N2CCN(C(=O)c3c(C)nn(-c4ccc(F)cc4)c3-n3cccc3)CC2)cc1` was tested, and the survival was 69% (inactive).
`COc1ccc(-c2nc(CS(=O)CC(=O)NCc3ccccc3Cl)c(C)o2)cc1OC` (centres undefined) was tested, and the survival was 72% (inactive).
In the case of `Cc1csc2nc(COC(=O)COc3ccccc3F)cc(=O)n12`, the survival is reported as 64% (inactive).
In the case of `Cc1ccc(C)c(NC(=O)Cn2cc(C(=O)c3ccco3)c3ccccc32)c1`, the survival is reported as 64% (inactive).
`CC1=C(c2ccc(C)c(C)c2)S(=O)(=O)N=C1N1CCC(C(=O)Nc2cccc(F)c2)CC1` was tested, and the survival was 79% (inactive).
For `CCOC(=O)c1c(C)oc2nc(C)nc(NCCc3ccc(SC)cc3)c12`, the survival was 83% (inactive).
For `CCOC(=O)c1nc(Nc2ccc(C(C)=O)cc2)c2ccccc2n1`, the survival was 49% (inactive).
`Cc1ccc(/C=C/C(=O)N2CCC(c3nc4ccccc4o3)CC2)cc1` was tested, and the survival was 87% (inactive).
For `CN1C(=O)Cc2cc(S(=O)(=O)CCC(=O)Nc3ccccc3)ccc21`, the survival was 83% (inactive).
With `Oc1cccc(-c2nc(-c3cccs3)c(-c3cccs3)[nH]2)c1` the survival was 4% (active).
`CCCOc1ccc(C2C(=O)N(C3CCC(C)CC3)CC(=O)N2CCC2=CCCCC2)cc1OC` (centres undefined) was tested, and the survival was 80% (inactive).
With `COc1cccc(-c2cc(C(F)(F)F)nc(NCCc3ccccc3)n2)c1` the survival was -8% (active).
With `Cc1ccccc1OCc1nc2ccccc2n1Cc1ccccc1Cl` the survival was 0% (active).
`CCOc1ccc(CN(C(=O)c2cc(=O)c3cc(Cl)ccc3o2)C2CCS(=O)(=O)C2)cc1` (centres undefined) was tested, and the survival was 104% (inactive).
`O=C(CSc1nnc(-c2ccc(F)cc2)o1)N1CCCc2ccccc21` was tested, and the survival was 72% (inactive).
For `O=C(CCNS(=O)(=O)c1cccc2nsnc12)Nc1ccc(F)cc1`, the survival was 56% (inactive).
In the case of `CCn1c(CNC(=O)C23CC4CC(CC(C4)C2)C3)nnc1SCC(=O)Nc1ccc(F)cc1`, the survival is reported as 71% (inactive).
With `COc1ccc(C2CC(=O)c3cnc4c(-c5ccc(F)cc5)c(C)nn4c3C2)cc1OC` (centres undefined) the survival was 80% (inactive).
With `CCCc1nnc(NC(=O)c2nc(SCC)ncc2Cl)s1` the survival was 76% (inactive).
With `COc1ccccc1NC(=O)c1sc2cccc(Cl)c2c1Cl` the survival was 64% (inactive).
With `CN(C)c1ccc(/C=N/c2nc3ccccc3o2)cc1` the survival was 85% (inactive).
With `COc1ccccc1C1Nc2ccccc2-n2c(-c3ccccc3)c3c(=O)n(C)c(=O)n(C)c3c21` (centres undefined) the survival was 53% (inactive).
For `CC1CCN(C(=O)C(C)Sc2nc(-c3ccccc3)cc(C(F)(F)F)n2)CC1` (centres undefined), the survival was -1% (active).
`Cc1cc(C)n(C(C)CC(=O)NCc2ccc(Cl)cc2)n1` (centres undefined) was tested, and the survival was 69% (inactive).
With `COc1ccc2cc(-c3nc(Cl)c4c5c(sc4n3)CCCC5)c(=O)oc2c1` the survival was 76% (inactive).
`COc1ccccc1CNC(=O)CS(=O)(=O)Cc1nc(-c2ccccc2C)oc1C` was tested, and the survival was 63% (inactive).
For `Cc1ccccc1CNC(=O)C(=O)NCC(c1ccco1)S(=O)(=O)c1ccccc1` (centres undefined), the survival was 92% (inactive).
For `COc1ccc(/C=C/c2noc(-c3ccccc3O)n2)cc1OC`, the survival was 130% (inactive).
`CCOc1ccc2nc(N3CCCC(C(=O)NCc4ccc(C)cc4)C3)sc2c1` (centres undefined) was tested, and the survival was 71% (inactive).
For `O=C(O)c1cc(N2C(=O)C3CC=CCC3C2=O)ccc1NCc1cccnc1` (centres undefined), the survival was 90% (inactive).
For `CC(C)OCCCN1C(=O)c2[nH]nc(-c3ccccc3O)c2C1c1cccc(OCc2ccccc2)c1` (centres undefined), the survival was 49% (inactive).
`O=C(Cn1nc(-c2ccccc2)ccc1=O)NCC1COCCO1` (centres undefined) was tested, and the survival was 92% (inactive).
In the case of `COc1ccc(Cn2c(CNS(=O)(=O)c3ccc4c(c3)CCCC4)nc3cccnc32)cc1`, the survival is reported as 128% (inactive).
`COc1ccc(NC(=O)CSc2oc(-c3ccc(F)cc3)nc2S(=O)(=O)c2ccc(C)cc2)c(OC)c1` was tested, and the survival was 61% (inactive).
In the case of `O=C(c1ccc(F)cc1)C1CCN(S(=O)(=O)c2ccc(F)cc2)CC1`, the survival is reported as 95% (inactive).
`N#Cc1cccc(NC(=O)CCNS(=O)(=O)c2ccc3c(c2)CCN3C(=O)C2CC2)c1` was tested, and the survival was 82% (inactive).
For `COc1cccc(CNC(=O)CSc2nc(=O)[nH]c3c2CCCC3)c1`, the survival was 85% (inactive).
With `CC1CN(C(=O)N2CCC(C(=O)NCCCc3ccccc3)CC2)c2cc(Cl)ccc2O1` (centres undefined) the survival was 56% (inactive).
In the case of `CCn1c(C(=O)NCc2ccccc2)cc2sc(Cl)cc21`, the survival is reported as 34% (active).
In the case of `CCN(CC)C(=O)CSc1nc2ccccc2c(=O)n1Cc1ccco1`, the survival is reported as 77% (inactive).
In the case of `CCOC(=O)c1ccc(-c2ccc(C=C(C#N)C#N)o2)cc1`, the survival is reported as 87% (inactive).
For `O=c1c2cnn(-c3ccc(F)cc3)c2ncn1Cc1ccccc1Cl`, the survival was 100% (inactive).
With `Cc1ccc(-n2nc(CO)c(C(=O)NCc3cccnc3)n2)cc1` the survival was 90% (inactive).
With `Cc1c2cnn(CC(=O)NCc3ccc(Cl)cc3)c(=O)c2c(C)n1Cc1ccc(F)cc1` the survival was 62% (inactive).
